Screening results: PubChem, Milwaukee Institute for Drug Discovery
Rows were chosen to be rich in hits. Some 7.6% of all compounds tested hit in one or more screens of this group.
Cy5 interf NS3h: counter-screen for HCV NS3 helicase inhibitors: fluorescence interference; Cy5-dT15 DNA with NS3h; actives lie on both sides; signal over control mean, under 1 quenches; fluorescence interference ratio at 100 µM; hit rate 6% among 16,000; AID 720488;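 active means compound fluorescence over control fluorescence at most 0.8, a quencher, or at least a set upper limit, an enhancer; inactive means ratio between 0.8 and the set upper limit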
HCV NS3h FP: hepatitis C NS3 helicase inhibition, primary screen | NS3h Cy5-dT15 DNA binding, fluorescence polarization | inhibition, % at 100 µM | hit rate 1.6% among 16,000 | AID 687043;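 active means inhibition above the average over every tested compound plus 3 SD, cut at about 40% in these data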
NS3h confirm: hepatitis C NS3 helicase inhibition, confirmation; shares compounds with HCV NS3h FP; NS3h binding to Cy5-dT15 DNA, fluorescence polarization; inhibition, % at 100 µM; AID 720485; hit rate 20% among 240;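 active means percent inhibition of 50% or more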
SSB FP counter: counter-screen for HCV NS3 helicase inhibitors: E. coli SSB binding. shares compounds with HCV NS3h FP. E. coli SSB binding Cy5-dT15, fluorescence polarization. inhibition, % at 100 µM. hit rate 40% among 240. AID 720486;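 active means inhibition of at least 50%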;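 further: displacers lower Cy5 polarization so higher inhibition means more SSB displaced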
Target sequence (P0AGE0 whole entry, looked up): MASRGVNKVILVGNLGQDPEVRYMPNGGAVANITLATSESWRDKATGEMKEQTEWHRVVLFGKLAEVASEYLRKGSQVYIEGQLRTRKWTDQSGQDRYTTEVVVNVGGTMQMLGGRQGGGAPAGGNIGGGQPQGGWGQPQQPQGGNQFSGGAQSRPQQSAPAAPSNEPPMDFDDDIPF
Cy5 SSB fluor CB: enhances or quenches Cy5-DNA fluorescence with E. coli SSB. Cy5-dT15/E. coli SSB fluorescence interference; actives lie on both sides. shares compounds with HCV NS3h FP. hit rate 8% among 240. fluorescence interference ratio at 100 µM;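 active means fluorescence interference ratio at or above 1.2, signal boosting, or at or below 0.8, signal quenching; inactive means ratio between 0.8 and 1.2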;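 further: ratio of compound well signal to mean negative control signal so 1 means no effect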
Cy5 interf conf: Cy5 fluorescence interference, confirmation counter-screen; shares compounds with HCV NS3h FP; Cy5-dT15 DNA/NS3h fluorescence interference counterscreen; fluorescence interference ratio at 100 µM, hits read low; hit rate 44% among 240; AID 720489;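 active means fluorescence interference ratio at or below 0.8 quencher or at or above a set limitenhancer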;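 further: ratio of compound fluorescence to mean of negative controls so 1 means no interference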
* hit, by the source's call.

What do the screens show for `C=CCn1c(N)c(C(=O)NCC2CCCO2)sc1=S` (stereo not given)?
Cy5 interf NS3h: 0.96; HCV NS3h FP: -1

What do the screens show for `CN(C)c1ccc(C(=O)N2CCN(c3ccc(F)cc3)CC2)cc1`?
Cy5 interf NS3h: 0.75*; HCV NS3h FP: 9

How did Cc1nc2cc(-c3ccccc3Cl)[nH]n2c(=O)c1Cl do in these assays?
Cy5 interf NS3h: 1.1; HCV NS3h FP: 12

What do the screens show for `COc1ccc(-c2cc(=O)n3[nH]c(-c4cccc(C)c4)cc3n2)cc1`?
Cy5 interf NS3h: 1.1; HCV NS3h FP: 7

How did COc1cc(/C=N\N2C(=O)CSC2=S)ccc1OCCOc1ccc(C(C)(C)C)cc1 do in these assays?
Cy5 interf NS3h: 1.1; HCV NS3h FP: 11

How did O=C(O)C1Nc2c(Cl)cc(Cl)cc2C2C=CCC12 (stereo not given) do in these assays?
Cy5 interf NS3h: 0.87; HCV NS3h FP: 97*; NS3h confirm: 57*; SSB FP counter: 104*; Cy5 SSB fluor CB: 0.9; Cy5 interf conf: 0.75*

Results for O=C(Nc1ccc(Cl)cc1)Nc1nnc(-c2cccc(F)c2)s1 ?
Cy5 interf NS3h: 0.99; HCV NS3h FP: 2

What do the screens show for `Cc1ccc([N+](=O)[O-])cc1NC(=O)c1ccc(I)cc1`?
Cy5 interf NS3h: 0.92; HCV NS3h FP: 15

What do the screens show for `O=C1/C(=C\c2ccc(N3N=C(c4ccccc4)CC3c3ccccc3)cc2)SC(=S)N1C1CCS(=O)(=O)C1` (stereo not given)?
Cy5 interf NS3h: 1.2*; HCV NS3h FP: 53*; NS3h confirm: 29; SSB FP counter: 32; Cy5 SSB fluor CB: 1; Cy5 interf conf: 0.87

Results for O=c1c2c(nc3cc(-c4cccs4)[nH]n13)CCS2 ?
Cy5 interf NS3h: 1.1; HCV NS3h FP: 60*; NS3h confirm: -2; SSB FP counter: 25; Cy5 SSB fluor CB: 1; Cy5 interf conf: 0.81

How did CCCS(=O)(=O)c1c(S(=O)(=O)CCC)c2ccccn2c1C(=O)c1ccc([N+](=O)[O-])cc1 do in these assays?
Cy5 interf NS3h: 1.1; HCV NS3h FP: 13

What do the screens show for `Cc1ccc(S(=O)(=O)N2CCN(C3CC4CCC3C4)CC2)cc1` (stereo not given)?
Cy5 interf NS3h: 0.93; HCV NS3h FP: -20

What do the screens show for `O=C(O)CN1C(=O)/C(=C\c2cccc([N+](=O)[O-])c2O)SC1=S`?
Cy5 interf NS3h: 1.1; HCV NS3h FP: 44*; NS3h confirm: 11; SSB FP counter: 30; Cy5 SSB fluor CB: 0.89; Cy5 interf conf: 0.73*

What do the screens show for `C=CCN1C(=O)/C(=C/c2cccc(Br)c2)SC1=S`?
Cy5 interf NS3h: 0.94; HCV NS3h FP: 0

How did Cc1ccc(OCC(=O)Nc2cc(C)ccc2C)cc1 do in these assays?
Cy5 interf NS3h: 1; HCV NS3h FP: 5

How did Cc1ccc(C)n1-c1ccc(C(=O)O)c(O)c1 do in these assays?
Cy5 interf NS3h: 1.3*; HCV NS3h FP: 90*; NS3h confirm: 101*; SSB FP counter: 99*; Cy5 SSB fluor CB: 0.92; Cy5 interf conf: 0.98

What do the screens show for `CCOC(=O)c1ccc(N2NC(=O)/C(=C/c3cc(OC)c(O)c(OC)c3)C2=O)cc1`?
Cy5 interf NS3h: 0.96; HCV NS3h FP: 14

How did Cc1ccc(N=C2NC(=O)/C(=C/c3ccc(O)cc3)S2)cc1C do in these assays?
Cy5 interf NS3h: 0.94; HCV NS3h FP: -4

How did Cc1ccc(C(=O)O)cc1N1C(=O)C2C3C=CC(C3)C2C1=O (stereo not given) do in these assays?
Cy5 interf NS3h: 1.1; HCV NS3h FP: -3

Results for CC(O)=CC(N)=NC(=O)c1ccccc1 ?
Cy5 interf NS3h: 1.1; HCV NS3h FP: 3

What do the screens show for `CC(=O)Nc1ccc(-c2nc3ccc(-c4ccc5nc(-c6ccc(NC(C)=O)cc6)oc(=O)c5c4)cc3c(=O)o2)cc1`?
Cy5 interf NS3h: 1; HCV NS3h FP: 56*; NS3h confirm: 4; SSB FP counter: 47; Cy5 SSB fluor CB: 0.97; Cy5 interf conf: 1

How did C=C(C)Cn1c(-c2ccc(Cl)cc2)n[nH]c1=S do in these assays?
Cy5 interf NS3h: 0.94; HCV NS3h FP: -2
